Bioassay records deposited in PubChem BioAssay by several laboratories.
An excerpt weighted towards active compounds, which were near 3.2% of everything screened.
Yp Topo-I inh – Yersinia pestis topoisomerase I inhibitors, primary screen, biochemical, cleavage product accumulation, plate reader, single point | Y. pestis Topo-I cleavage product accumulation | activity, % at 10 µM | 360,000 compounds, 0.064% hits | AID 504884, 2011; in the data active means activity above about 50%, passing the limit was not always enough
PrPC surface inh – inhibitors of human cell surface prion protein PrPC, primary screen, cell-based, TR-FRET | TR-FRET read-out | inhibition, % at 13.8 µM | 370,000 compounds, 0.43% hits | AID 720596, 2013; in the data active means inhibition above about 24%; further: 0% = median of the test wells and 100% = reference compound wells
Mtb FBA inh – Mtb FBA enzyme inhibitors, primary screen, biochemical, fluorescence, strain H37Rv; inhibition, % at 1 µM; 360,000 compounds, 2.3% hits; Fructose-bisphosphate aldolase (Mycobacterium tuberculosis (strain ATCC 25618 / H37Rv)), …; purified M. tuberculosis FBA, fluorescence read-out; in the data active means inhibition above about 27%;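 further: 0% = vehicle and 100% = reference inhibitor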
GDH-TPI inh – GDH-TPI coupling enzyme inhibitors, primary screen, artefact control for M. tuberculosis FBA inhibitor project, biochemical, absorbance, full deck | GDH-TPI coupled enzyme counterscreen, NADH absorbance | inhibition, % at 4.8 µM | 360,000 compounds, 1.2% hits; in the data active means inhibition above about 30%;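 further: 0% = DMSO wells and 100% = wells lacking the enzyme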
TcdB inh – TcdB glycohydrolase inhibitors, primary screen, biochemical, single point, plate reader | inhibition, % at 9.99 µM | TcdB glycohydrolase enzymatic assay | Toxin B (Clostridioides difficile), P18177 | 350,000 compounds, 0.24% hits; in the data active means inhibition above about 10%
* hit, by the source's call; x = no result shown; + = active, no number.

SMILES	Yp Topo-I inh	PrPC surface inh	Mtb FBA inh	GDH-TPI inh	TcdB inh
CC(CC(=O)Nc1ccc2c(c1)c(=O)n(C)n2Cc1ccc(Cl)cc1)C(F)(F)F (stereo unspecified)	20	1	143*	11	0
O=C(Nc1ccc(F)cc1)N1C[C@H]2[C@@H](c3ccccc31)[C@@H](CO)N2C(=O)c1ccccc1	x	x	x	x	1
O=C(Nc1ccccc1F)N1C[C@@H]2[C@H](c3ccccc31)[C@H](CO)N2C(=O)Cc1ccccc1	x	x	x	x	0
CN(C)C(=O)[C@@H]1[C@@H](CO)[C@@H]2Cn3c(ccc(-c4cncnc4)c3=O)[C@@H]2N1Cc1cc(F)ccc1F	x	x	x	x	0
CC(=O)c1c(C)[nH]c(C(=O)COc2cc(C)ccc2C(C)C)c1C	34	26*	-3	7	x
COc1ccc(C=C2C(=O)OC(C)(C)OC2=O)cc1OC	3	-5	5	8	2
O=C(NCCNc1ccnc2cc(Cl)ccc12)c1ccccc1F	-2	5	6	43*	3
Cc1cc(C(=O)OCCO)c(C#N)c(N)n1	3	3	143*	12	x
CC(=O)c1ccc(N2CCN(C(=O)CCCn3c(=O)[nH]c4ccc(Br)cc4c3=O)CC2)cc1	6	-5	-2	32*	1
Cc1cccc(C(=O)N(Cc2nc3ccccc3c(=O)[nH]2)C2CCCCC2)c1	54*	17	1	4	2
CC1(C)Cc2c(c(-c3ccco3)nc3sc4c(NCC5CCCO5)ncnc4c23)CO1 (stereo unspecified)	12	0	14	26	x
Cn1c2ccsc2c2ncn(Cc3ccc(F)cc3)c(=O)c21	18	-2	3	7	0
O=C(N/N=C/C=C/c1ccco1)/C(=C/c1ccccc1)NC(=O)c1ccccc1	-4	-8	0	37*	0
COc1ccc2[nH]c3c(=O)n(/N=C/c4ccc(OC)c(CN5CCCC5)c4)c(C)nc3c2c1	8	-5	13	14	2
CC(C)NC(=O)Cn1c(SCC(=O)N2CCc3ccccc3C2)nc2ccccc21	9	0	1	4	x
O=C(O)c1ccccc1C(=O)c1ccc2c(c1)N(Cc1cccc(F)c1)C(=O)CO2	-5	8	0	11	21*
COc1ccc(OC)c(N=c2oc3cc(O)ccc3cc2C(N)=O)c1	5	0	116*	9	x
COCC(=O)N1CC[C@@H]2[C@H](CO)Nc3ccc(C#Cc4ccccc4)cc3[C@@H]21	x	x	x	x	-1
CCOC(=O)CNc1nc(C(C)(C)C)nc2c1nnn2Cc1ccccc1	59*	-2	-2	5	1
O=C(C[C@H]1C=C[C@@H](NC(=O)Nc2ccccc2F)[C@@H](CO)O1)NCc1ccc(F)cc1	x	x	x	x	-3
C[C@@H](NC(=O)C[C@@H]1CC[C@H]2[C@@H](COC[C@H](O)CN2Cc2ccc(C(F)(F)F)cc2)O1)c1ccccc1	x	x	x	x	1
Cc1cccn2c(=O)c3cc(C(=O)N4CCC5(CC4)OCCO5)n(C)c3nc12	-6	8	6	4	x
Cc1cc(NC(=O)c2sc3ccccc3c2O)no1	12	5	+	9	8
CCCc1nc(SCC(=O)Nc2ccc(N3CCOCC3)cc2)c2ccccc2n1	5	18	1	9	x
O=C(NCCc1ccccc1)[C@@H]1[C@@H](CO)[C@@H]2Cn3c(cccc3=O)[C@@H]2N1Cc1ccncc1	x	x	x	x	0
SMILES	Yp Topo-I inh	PrPC surface inh	Mtb FBA inh	GDH-TPI inh	TcdB inh
O=C(O)c1cc(OCc2ccccc2)cc(OCc2ccccc2)c1	19	1	3	4	-1
N#Cc1nc(Cc2ccccc2)oc1NCc1ccccc1	3	9	-8	1	x
O=C(/C=C/c1ccc(Cl)cc1)NC(=S)Nc1ccccc1C(=O)O	4	-3	6	38*	1
CSc1nc2nc(-c3ccccc3)cc(C(F)(F)F)n2n1	2	-4	37*	12	x
O=C(C[C@H]1C[C@H]2c3cc(NC(=O)C4CCC4)ccc3O[C@H]2[C@H](CO)O1)NCc1ccccc1F	x	x	x	x	0
CCCCOC(=O)Nc1nnc(CCOCC)s1	1	-1	0	47*	x
Cn1cncc1C#Cc1ccc2cc(C3(O)CCCCC3)oc(=O)c2c1	4	0	4	7	x
O=C(c1cc(COc2ccc3ncccc3c2)on1)N1CCCCCC1	23	24	1	7	x
NS(=O)(=O)c1ccc(NC(=O)CSc2ncnc3ccccc23)cc1	0	22	2	0	1
CN(C)C(=O)c1cccc(-c2ccccc2[C@@H]2[C@@H](C#N)N(C(=O)C3CC3)[C@H]2CO)c1	x	x	x	x	1
CCOC(=O)CCc1c(C)c2ccc(OCC)c(C)c2oc1=O	x	3	x	x	x
O=C(Nc1ccccc1Cl)OCC#CCOC(=O)Nc1ccccc1Cl	55*	-4	-2	-2	0
NC(=O)c1cc2ccc(O)cc2oc1=NCc1ccccc1	-11	3	+	15	-3
O=C(C[C@H]1C[C@@H]2c3cc(NC(=O)C4CCOCC4)ccc3O[C@@H]2[C@H](CO)O1)NCc1cccc(F)c1	x	x	x	x	-4
Oc1ccc(C=NNc2nc3ccccc3s2)c(O)c1	-42	-3	-1	32*	-1
O=C(Nc1cccc(F)c1)N1C[C@@H]2[C@H](c3ccccc31)[C@@H](CO)N2C(=O)C1CCOCC1	x	x	x	x	-1
CNC(=S)NN=C(C)c1ccc(OC)cc1O	-5	4	4	39*	-4
COc1ccc(-c2cc3nc(-c4ccccc4)cc(N4CCN(C(=O)c5ccccc5)CC4)n3n2)cc1	26	-9	3	9	1
Cc1csc2ncc(C(=O)N3CCCc4ccccc43)c(=O)n12	2	-6	6	37*	9
O=C(NC1CCCCC1)[C@@H]1[C@@H](CO)[C@@H]2Cn3c(cccc3=O)[C@@H]2N1CC1CCOCC1	x	x	x	x	-1
C=CCSc1nnc(-c2ccccc2N=Cc2c(C)[nH]n(-c3ccccc3)c2=O)c(=O)[nH]1	-3	3	0	43*	x
Cc1cc(OCCn2nc(C(=O)O)c3ccccc3c2=O)ccc1C(C)C	83*	-6	-2	0	1
C[C@@H]1CN([C@H](C)CO)C(=O)c2cc(N(C)C)ccc2O[C@H]1CN(C)Cc1ccc(Cl)c(Cl)c1	x	x	x	x	-2
O=C(c1ccccn1)N(Cc1cc2ccccc2[nH]c1=O)C1CCCCC1	2	0	+	10	x
COc1ccc(NC(=O)Nc2ccc3c(c2)C(=O)N([C@@H](C)CO)C[C@H](C)[C@H](CN(C)C(=O)NC(C)C)OCCCC[C@@H](C)O3)cc1	x	x	x	x	1
CN(/N=C/c1ccccc1O)C(=S)c1ccccc1	-1	-1	1	32*	2
